Data on 13 compounds can be found in PubChem BioAssay (EPA / NIEHS).

Several values for one entry are separate records, joined by “and”; a condition that tells them apart may be missing. Identical values can stand only once. Some structures have more than one record in an assay (separate samples or runs), and their calls can disagree. Activity calls are given as the source filed them. How the source made its calls: active means hit-call score of the fitted dose curve at least 0.9, where 1 is the maximum; inactive means score below 0.9.

Experiment [1] is described as follows: ATG_ISRE_CIS: Attagene CIS-FACTORIAL HepG2 Assay for human Interferon Regulatory Factor 1 (IRF1) binding to an Interferon-Stimulated Response Element (ISRE) (AID 2282948). The following applies: HepG2 ISRE cis-reporter (Attagene), mRNA transcription readout; actives raise or lower the signal. Put shortly: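 Signal reflects induction or loss of ISRE-linked reporter mRNA in transiently transfected HepG2 cells after a 24 h treatment, detected by fluorescent RT-PCR fragments on capillary electrophoresis and normalised to DMSO.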

The nature of experiment [2]: ATG_M_32_CIS: Attagene CIS-FACTORIAL HepG2 Assay for M32 Transcription Factor (Internal Marker) (AID 2282949).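 Further: background control marker of the multiplexed CIS panel rather than a real target.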 The following applies: HepG2 Attagene cis-factorial M32 reporter, mRNA; actives raise or lower the signal. The method in brief: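 Using DMSO as baseline, bidirectional curve fits were applied to reporter mRNA signals. These came from transiently transfected HepG2 cells exposed for 24 h, with RNA analysed by RT-PCR, FAM primer extension, HpaI digestion and CE.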

Experiment [3] can be described thus: ATG_M_06_CIS: Attagene CIS-FACTORIAL HepG2 Assay for M06 Transcription Factor (Internal Marker) (AID 2282950). The following applies: HepG2 Attagene CIS-FACTORIAL M06 internal marker reporter; actives raise or lower the signal. Put shortly: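 Steps: transfect HepG2 with multiplexed cis-element reporter constructs; dose chemical 24 h; extract RNA with DNase treatment; reverse-transcribe, PCR-amplify, 6-FAM label, HpaI digest; separate fragments by capillary electrophoresis. Activity fitted both directions versus DMSO.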

Experiment [4] has as its target Hypoxia-inducible factor 1-alpha (Homo sapiens) (UniProt Q16665). The experiment is described as follows: ATG_HIF1a_CIS: Attagene CIS-FACTORIAL HepG2 Assay for human Hypoxia Inducible Factor 1 (HIF1A) (AID 2282951). The following applies: HepG2 Attagene cis-factorial HIF1a reporter transcription; actives raise or lower the signal. Put shortly: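 Dosed 24 h, transfected HepG2 cells yielded total RNA whose reporter transcripts were RT-PCR-amplified and sized by capillary electrophoresis using fluorescent labelling; DMSO defined baseline, with gain and loss of signal both fitted.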

Experiment [5] concerns the target Hepatocyte nuclear factor 6 (Homo sapiens) (UniProt Q9UBC0). The experiment is described as follows: ATG_HNF6_CIS: Attagene CIS-FACTORIAL HepG2 Assay for human Hepatocyte Nuclear Factor 6 (HNF6) (AID 2282952). The following applies: HepG2 Attagene cis-factorial HNF6 reporter transcription; actives raise or lower the signal. The method in brief: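 Twenty-four-hour chemical treatment of reporter-transfected HepG2 cells precedes RNA isolation, DNase-treated reverse transcription and PCR of reporter sequences. Labelled fragments are sized by capillary electrophoresis and fitted bidirectionally versus DMSO.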

Experiment [6] concerns the target Heat shock factor protein 1 (Homo sapiens) (UniProt Q00613). The experiment is described as follows: ATG_HSE_CIS: Attagene CIS-FACTORIAL HepG2 Assay for human Heat Shock Transcription Factor 1 (HSE) (AID 2282953). The following applies: HepG2 HSE cis-reporter, Attagene RNA transcription; actives raise or lower the signal. Put shortly:
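Cells were transfected with cis-element-driven reporter constructs, dosed for 24 h, then total RNA was reverse-transcribed and reporter cDNA amplified, FAM-labelled and digested with HpaI. Fragments were resolved by capillary electrophoresis; gain or loss was fitted against DMSO.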

Experiment [7] can be described thus: ATG_MRE_CIS: Attagene CIS-FACTORIAL HepG2 Assay for human Metal Responsive Element (MRE) (AID 2282954). The following applies: HepG2 MRE cis-reporter transcription, Attagene multiplex; actives raise or lower the signal. The method in brief:
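Readout: capillary electrophoresis of 6-FAM-labelled, HpaI-digested RT-PCR reporter products. System: HepG2 cells carrying transient multiplexed cis reporters, dosed 24 h. Analysis: bidirectional fit, DMSO baseline.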

Experiment [8] in a line: ATG_PBREM_CIS: Attagene CIS-FACTORIAL HepG2 Assay for human Phenobarbital-responsive Enhancer Module (PBREM) (AID 2282955). The following applies: HepG2 PBREM cis-reporter, Attagene multiplexed transcription; actives raise or lower the signal. Put shortly: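 Transfected liver-derived HepG2 cells exposed 24 h; PBREM reporter transcript quantified via RT-PCR and capillary electrophoresis, with activity in either direction referenced to DMSO.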

Experiment [9] has as its target Paired box protein Pax-6 (Homo sapiens) (UniProt P26367). The experiment can be described thus: ATG_Pax6_CIS: Attagene CIS-FACTORIAL HepG2 Assay for human Paired Box 6 (PAX6) (AID 2282956). The following applies: HepG2 CIS-FACTORIAL PAX6 reporter transcription, RNA readout; actives raise or lower the signal. Put shortly: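 Values derive from bidirectional curve fitting of reporter mRNA signal relative to DMSO. HepG2 cells bearing transfected cis-regulated MRTUs were exposed for 24 h; transcripts were read by RT-PCR and capillary electrophoresis.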

Experiment [10] is described as follows: ATG_PXRE_CIS: Attagene CIS-FACTORIAL HepG2 Assay for human Pregnane X Receptor Element (PXRE) (AID 2282957). The following applies: HepG2 Attagene CIS-FACTORIAL PXRE reporter, mRNA; actives raise or lower the signal. The method in brief: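 Bidirectional activity, baselined to DMSO, derived from reporter mRNA fluorescence (RT-PCR plus capillary electrophoresis) in HepG2 cells bearing cis-promoter reporter units, 24 h exposure.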

Sequence of Heat shock factor protein 1 (Homo sapiens) (Q00613 whole entry, looked up, the tested form may be a part): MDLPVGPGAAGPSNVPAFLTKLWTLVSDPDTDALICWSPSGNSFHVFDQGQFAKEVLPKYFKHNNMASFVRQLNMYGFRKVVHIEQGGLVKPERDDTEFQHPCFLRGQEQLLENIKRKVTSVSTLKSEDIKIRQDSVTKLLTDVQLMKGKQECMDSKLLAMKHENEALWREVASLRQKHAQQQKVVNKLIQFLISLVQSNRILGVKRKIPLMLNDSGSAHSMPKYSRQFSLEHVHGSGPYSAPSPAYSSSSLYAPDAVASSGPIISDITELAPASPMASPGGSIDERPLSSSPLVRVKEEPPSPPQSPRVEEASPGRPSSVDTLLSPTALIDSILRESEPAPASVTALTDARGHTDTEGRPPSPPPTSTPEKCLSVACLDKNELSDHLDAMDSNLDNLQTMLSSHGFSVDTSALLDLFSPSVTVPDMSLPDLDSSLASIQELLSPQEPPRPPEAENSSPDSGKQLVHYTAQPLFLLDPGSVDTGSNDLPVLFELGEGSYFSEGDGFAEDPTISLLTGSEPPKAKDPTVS
Sequence of Paired box protein Pax-6 (Homo sapiens) (P26367 whole entry, looked up): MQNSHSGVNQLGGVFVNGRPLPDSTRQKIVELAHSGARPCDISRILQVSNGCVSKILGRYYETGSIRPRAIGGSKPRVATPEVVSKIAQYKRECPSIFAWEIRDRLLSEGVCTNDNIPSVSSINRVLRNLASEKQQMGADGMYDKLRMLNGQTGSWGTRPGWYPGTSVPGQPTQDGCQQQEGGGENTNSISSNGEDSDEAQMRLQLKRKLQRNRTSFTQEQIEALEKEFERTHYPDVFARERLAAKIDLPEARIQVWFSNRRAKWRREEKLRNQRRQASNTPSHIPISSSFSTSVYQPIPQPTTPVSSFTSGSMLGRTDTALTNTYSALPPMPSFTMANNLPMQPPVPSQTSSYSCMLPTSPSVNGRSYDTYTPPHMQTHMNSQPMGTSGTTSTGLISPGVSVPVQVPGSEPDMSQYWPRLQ
Sequence of Hepatocyte nuclear factor 6 (Homo sapiens) (Q9UBC0 whole entry, looked up, the tested form may be a part): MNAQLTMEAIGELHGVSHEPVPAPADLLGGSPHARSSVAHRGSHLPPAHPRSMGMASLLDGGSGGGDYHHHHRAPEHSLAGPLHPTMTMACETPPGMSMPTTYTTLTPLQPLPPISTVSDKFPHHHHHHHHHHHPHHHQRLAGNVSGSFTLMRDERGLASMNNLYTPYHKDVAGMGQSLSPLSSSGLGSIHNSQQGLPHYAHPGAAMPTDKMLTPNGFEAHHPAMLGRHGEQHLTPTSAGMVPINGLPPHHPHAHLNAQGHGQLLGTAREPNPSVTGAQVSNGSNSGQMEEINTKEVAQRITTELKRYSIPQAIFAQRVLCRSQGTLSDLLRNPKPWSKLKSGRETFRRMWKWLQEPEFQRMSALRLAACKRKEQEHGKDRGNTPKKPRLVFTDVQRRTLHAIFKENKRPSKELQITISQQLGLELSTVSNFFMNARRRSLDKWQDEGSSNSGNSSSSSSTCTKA
Sequence of Hypoxia-inducible factor 1-alpha (Homo sapiens) (Q16665 whole entry, looked up): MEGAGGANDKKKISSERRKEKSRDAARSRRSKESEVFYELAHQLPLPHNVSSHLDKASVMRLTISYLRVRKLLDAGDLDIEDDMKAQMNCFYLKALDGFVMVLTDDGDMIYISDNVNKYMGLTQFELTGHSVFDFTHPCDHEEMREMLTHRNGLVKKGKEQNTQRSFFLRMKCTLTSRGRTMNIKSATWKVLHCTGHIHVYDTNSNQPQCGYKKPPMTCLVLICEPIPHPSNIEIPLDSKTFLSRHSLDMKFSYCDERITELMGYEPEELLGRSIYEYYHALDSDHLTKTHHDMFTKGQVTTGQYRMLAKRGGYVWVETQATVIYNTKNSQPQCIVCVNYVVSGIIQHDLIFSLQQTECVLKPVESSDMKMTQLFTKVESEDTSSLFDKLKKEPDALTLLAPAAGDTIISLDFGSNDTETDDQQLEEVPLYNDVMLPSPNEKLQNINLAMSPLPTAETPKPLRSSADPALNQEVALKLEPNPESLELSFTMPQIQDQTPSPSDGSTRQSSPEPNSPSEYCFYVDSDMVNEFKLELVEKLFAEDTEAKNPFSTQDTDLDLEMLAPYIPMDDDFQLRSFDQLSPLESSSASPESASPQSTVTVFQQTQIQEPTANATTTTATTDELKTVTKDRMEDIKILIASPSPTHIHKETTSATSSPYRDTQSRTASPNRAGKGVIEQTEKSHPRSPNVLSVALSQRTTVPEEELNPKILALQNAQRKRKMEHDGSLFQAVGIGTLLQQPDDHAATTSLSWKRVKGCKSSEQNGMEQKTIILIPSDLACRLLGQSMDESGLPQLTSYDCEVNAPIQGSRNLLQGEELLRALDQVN

In the case of `O=NO`, the compound was classed as inactive in [1], in [2], in experiment [3], in experiment [4], in experiment [5] and in experiment [6]. Also, the compound was called inactive in [7], in experiment [8], in experiment [9] and in experiment [10].

As to `CCCCCCCCCCCCCCOS(=O)(=O)O`, the call in experiment [1], in [2], in experiment [3], in [4], in experiment [5] and in [6] was inactive. The call in [7], in experiment [8], in experiment [9] and in experiment [10] was inactive.

One may read the AC50 as the midpoint of the concentration-response curve, whichever way the signal moves. Turning to `CN(C)C(=O)NC1(c2ccccc2)CCN(CC[C@@]2(c3ccc(F)c(F)c3)CN(C(=O)c3ccccc3)CCO2)CC1`, the compound was classed as inactive in [1], in experiment [2], in experiment [3], in experiment [5], in experiment [6] and in [9]. In addition, the AC50 in experiment [4] was 47.9 µM (active); in experiment [7], 57.9 µM (active); in experiment [10], 2.43 µM (active).

For `CCCCC(CC)CO` (configuration not stated), the outcome in experiment [1], in experiment [2], in [3], in experiment [4], in [5] and in [6] was inactive. For the same compound, the compound was classed as inactive in [7], in experiment [8] and in experiment [9]. In addition, in [10], the half-maximal activity concentration (AC50) was 27.5 µM (active).

Regarding `CC(=O)S[C@H](C(=O)N[C@H]1Cc2ccccc2[C@H]2CCC[C@@H](C(=O)O)N2C1=O)C(C)C`, the compound was classed as inactive in experiment [1], in experiment [2], in experiment [3], in [4], in experiment [5] and in experiment [6]. In addition, the compound was classed as inactive in experiment [7], in [8] and in experiment [9]. Further, the AC50 in [10] is 40.9 µM (active).

`CC(COCC(C)OC(=O)c1ccccc1)OC(=O)c1ccccc1` (configuration not stated): the call in experiment [1], in experiment [2], in [3], in experiment [4], in experiment [5] and in experiment [6] was inactive. Further, the call in experiment [7], in [8] and in experiment [9] was inactive. In experiment [10], the AC50 was 35.3 µM (active).

As for `O=C(N[C@@H](c1ccccc1)[C@@H]1CCCCN1)c1cccc(C(F)(F)F)c1Cl`, the call in [1], in [2], in experiment [3] and in experiment [8] was inactive. Besides, the AC50 in experiment [4] is 16.6 µM (active); in experiment [5], 62.1 µM (active); in [6], 52.4 µM (active); in experiment [7], 38 µM (active); in experiment [9], 33 µM (active); in experiment [10], 8.23 µM (active).

Turning to `CCc1cc(C2=C(C(=O)O)N(c3ccccc3C(F)(F)F)S(=O)(=O)c3ccccc32)cc2c1OCO2`, the concentration at half-maximal activity (AC50) in [1] is 149 µM (active); in experiment [6], 154 µM (active); in [7] it was 58.5 µM (active); in experiment [8] it was 19.8 µM (active); in experiment [10], 2.14 µM (active). For the same compound, the compound was called inactive in experiment [2], in experiment [3], in experiment [4], in experiment [5] and in experiment [9].

`CCCCCCCCCCCCCCCCO`: the compound was classed as inactive in [1], in experiment [2], in [3], in [4], in experiment [5] and in experiment [6]. Besides, the outcome in experiment [7], in experiment [8], in experiment [9] and in experiment [10] was inactive.

As to `c1ccc2occc2c1`, the call in experiment [1], in [2], in [3], in experiment [4], in experiment [5] and in experiment [6] was inactive. Besides, the outcome in experiment [7], in [8], in experiment [9] and in experiment [10] was inactive.

For `Cc1cc(SC2=C(O)C[C@@](CCc3ccc(N)cc3)(C(C)C)OC2=O)c(C(C)(C)C)cc1CO`, the outcome in [1], in [2], in experiment [3], in [4], in experiment [5] and in [6] was inactive. Moreover, the result in experiment [7] and in experiment [9] was inactive. Also, the AC50 in experiment [10] is 1.55 µM (active).

On to `CSc1ccc(Oc2ccc(S(N)(=O)=O)cc2CN(C)C)cc1C`, for which the compound was classed as inactive in [1], in experiment [2], in [3], in [4], in [5] and in experiment [6]. For the same compound, the outcome in [7], in experiment [8] and in experiment [9] was inactive. Further, the AC50 in experiment [10] was 9.66 µM (active).

Take `CC(=O)O[C@]1(C(C)=O)CC[C@H]2[C@@H]3C=C(Cl)C4=CC(=O)[C@@H]5C[C@@H]5[C@]4(C)[C@H]3CC[C@@]21C`: the AC50 in experiment [1] was 77.5 µM (active); in experiment [5], 165 µM (active) and 57.2 µM (active); in experiment [6], 83.8 µM (active) [middle of 4 runs]; in experiment [7], 100 µM (active) [middle of 4 runs]; in experiment [9] it was 27.3 µM (active) and 66.1 µM (active) and 100 µM (active); in experiment [10], 184 µM (active) and 142 µM (active) and 61.5 µM (active). The result in experiment [1], in experiment [2], in [3], in experiment [5], in experiment [6] and in experiment [7] was inactive. The result in experiment [9] and in [10] was inactive.
